# Values joined by “and” are separate entries in the source; they are usually repeats but may differ in a detail not shown here. Equal values may be shown once. Results filed as inconclusive are left out. Active and inactive are the calls of the source. The call rests on the fitted dose curve; in most records, active means well fitted cell-killing curve with a large enough effect; inconclusive means small, poorly fitted or top-dose-only effect, or effect the other way; inactive means no such curve, though single readings can be large or run the other way.
# Test: qHTS of pediatric cancer cell lines to identify multiple opportunities for drug repurposing: Confirmatory screen for Saos-2 cells (AID 1347127); further: nearly all actives have a fitted effect of over 60% in size
# Settings: Saos-2 osteosarcoma cell viability; series mostly up to 45.9 µM; activity change, negative = cytotoxic: at the top concentration
# Excerpt: Drug repurposing or repositioning has been offered as a strategy for drug development in oncology programs. This approach has special potential for childhood cancers and other rare or orphan diseases, where the expected return on new drug development has been a disincentive to pharmaceuticals.
# In this project we exploit the poly-pharmacology of drugs to discover new indications via phenotypic screening of a panel of 19 well-characterized cell lines derived from solid tumors seen in children and adolescents. The goal is to identify approved drugs with previously unrecognized anticancer properties that has the potential to reveal new mechanisms and biological processes involved in carcinogenesis or drug resistance. We employed a titration-based paradigm (quantitative high-throughput screening or qHTS), where all compounds were tested at multiple concentrations for their effect on cell viability. Concentration-response curves (CRCs) were derived directly from the primary screen, and both potency and efficacy values were used to identify compounds with robust bioactivity profiles. We screened the NIH Chemical Genomics Center (NCGC) Pharmaceutical Collection (NPC) and Mechanism Interrogation Plate (MIPE) small molecule collections of approved and investigational compounds against these cell lines; and measured metabolically active cells after 48 hours of compound treatment as a proxy for cell viability.
# Assay Submitter: Nathalia J. Martinez, National Center for Advancing Translational Sciences, National Institutes of Health, Rockville, MD, USA; email: natalia.martinez@nih.gov
# [1] Shen, M et al. Quantitative high-throughput phenotypic screening of pediatric cancer cell lines identifies multiple opportunities for drug repurposing. Oncotarget 2017 Dec 19;9(4):4758-4772. PMID 29435139.
# The cells were obtained from University of North Carolina (UNC), Pediatric Preclinical Testing Program (PPT), and Coriell Institute (CI).
# qHTS cell viability assay:
# Cells were assayed in growth media at a density of 500-1,000 cells/well. Five microliters of cells were dispensed into 1,536-well, white, solid-bottom, TC-treated plates (Greiner Bio One) using a multidrop dispenser and incubated at 37 degrees C, 5% CO2, under a humidified atmosphere for 5 hours. Twenty-three nanoliters of compounds and controls (neutral control DMSO or positive control bortezomib at final concentration of 2.3 µM) were subsequently transferred by Kalypsys pintool. For primary screens, the MIPE collection was tested at 11-point dilutions (final concentrations range from 0.78 nM to 46 µM) and the NPC collection at 8-point dilutions (final concentrations range from 0.59 nM to 46 µM). Compounds tested in follow-up screens were assayed at 11-point dilutions. Cells were incubated for 48 hours, followed by addition of 3 µL of CellTiter-Glo (Promega). After a 15 min incubation at room temperature, samples were analyzed for luminescence intensity using a ViewLux High-throughput CCD imager equipped with clear filters.
# Potency means the concentration at half of the fitted maximal effect.
SMILES,Potency,"activity change, negative = cytotoxic",outcome
CC(C)C[C@H](NC(=O)[C@H](Cc1ccccc1)NC(=O)c1cnccn1)B(O)O,0.208 µM (active),–,–
COc1cc(C(C)=O)ccc1OCCCN1CCC(c2noc3cc(F)ccc23)CC1,–,3.5% (inactive),–
CC1(C)C(=O)N(CCN2CCC(C(=O)c3ccc(F)cc3)CC2)c2ccccc21,–,-25.6% (inactive),–
O=C(CCc1ccc(O)cc1)c1c(O)cc(O)cc1O,–,7.95% (inactive),–
Cc1ccc(NC(=O)c2ccc(CN3CCN(C)CC3)cc2)cc1Nc1nccc(-c2cccnc2)n1,–,14.7% (inactive),–
O=C(NCC1CCCCN1)c1cc(OCC(F)(F)F)ccc1OCC(F)(F)F (stereo unspecified),–,-13% (inactive),–
CC(=O)O[C@H]1C(=O)[C@@]2(C)C([C@H](OC(=O)c3ccccc3)[C@]3(O)C[C@H](OC(=O)[C@H](O)[C@@H](NC(=O)c4ccccc4)c4ccccc4)C(C)=C1C3(C)C)[C@]1(OC(C)=O)CO[C@@H]1C[C@@H]2O (stereo partly specified),0.0233 µM (active),–,–
CC(S)C(=O)NCC(=O)O (stereo unspecified),–,17.2% (inactive),–
Clc1ccc(C(Cn2ccnc2)OCc2ccsc2Cl)c(Cl)c1 (stereo unspecified),10.4 µM (active),–,–
CCN(CCO)CCCC(C)Nc1ccnc2cc(Cl)ccc12 (stereo unspecified),–,19.3% (inactive),–
Cc1c(C(=O)NN2CCCCC2)nn(-c2ccc(Cl)cc2Cl)c1-c1ccc(Cl)cc1,20.8 µM (active),–,–
Nc1ncn([C@H]2C[C@H](O)[C@@H](CO)O2)c(=O)n1,–,–,inactive
Nc1nc(OCc2ccccc2)c2[nH]cnc2n1,–,-7% (inactive),–
CN(C)c1ccc(O)c2c1C[C@H]1C[C@H]3[C@H](N(C)C)C(=O)C(C(N)=O)=C(O)[C@@]3(O)C(=O)C1=C2O,–,–,inactive
O=C1c2c(O)cc(O)cc2OC(c2ccc(O)c(O)c2)C1O (stereo unspecified),–,17.5% (inactive),–
Nc1ccn([C@@H]2O[C@H](CO)[C@@H](O)C2O)c(=O)n1 (stereo partly specified),–,–,inactive
CCCOc1ccc2nc(NC(=O)OC)[nH]c2c1,0.827 µM (active),–,–
CCOc1cc(CC(=O)N[C@@H](CC(C)C)c2ccccc2N2CCCCC2)ccc1C(=O)O,–,4.77% (inactive),–
Nc1nc(Cl)nc2c1ncn2[C@H]1C[C@H](O)[C@@H](CO)O1,–,-25.4% (inactive),–
C[C@]12CCC(=O)C=C1CC[C@@H]1[C@H]2[C@@H](O)C[C@@]2(C)[C@H]1CC[C@]2(O)C(=O)CO,–,1.43% (inactive),–
CCN(CC)CCOc1ccc(Nc2ncc3cc(-c4c(Cl)cccc4Cl)c(=O)n(C)c3n2)cc1,1.47 µM (active),–,–
CCN(CC)C(=S)SSC(=S)N(CC)CC,16.5 µM (active),–,–
CCCCc1ccc2nc(NC(=O)OC)[nH]c2c1,0.233 µM (active),–,–
Cc1nc(Nc2ncc(C(=O)Nc3c(C)cccc3Cl)s2)cc(N2CCN(CCO)CC2)n1,–,15% (inactive),–
CC[C@]1(O)C[C@H]2CN(CCc3c([nH]c4ccccc34)[C@@](C(=O)OC)(c3cc4c(cc3OC)N(C=O)[C@H]3[C@@](O)(C(=O)OC)[C@H](OC(C)=O)[C@]5(CC)C=CCN6CC[C@]43[C@@H]65)C2)C1,8.3 nM (active) and 165 nM (active),–,–
CN(C)c1ccc2nc3ccc(=[N+](C)C)cc-3sc2c1,1.17 µM (active),–,–

# — PubChem BioAssay (NCATS)
